# Source: PubChem BioAssay
# ERK AVP block: blocks ERK signaling stimulated by vasopressin. HEK293-V1b, vasopressin-stimulated pERK AlphaScreen. Potency, µM (doses to about 57.5 µM), for inactives: at the highest dose activity, negative = inhibition, most hits filed as inhibitors. 0.99% of 72,000 active; further: on the % scale 0 is the no-effect control and ±100 the full control effect; nearly all actives have a fitted effect of over 55% in size
#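 HEK293 cells stably expressing V1b receptor, seeded overnight in 1% FBS, were treated with compounds for 30 min at 37C, then stimulated 5 min with 25 nM vasopressin; phospho-ERK read by AlphaScreen SureFire after lysis.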
# Imprint erasure: inducers of genomic imprint erasure in mouse ES cells. mouse ES Peg3-LacZ reporter, beta-gal luminescence, 40 h. Potency, µM (series often up to 60.7 µM), for the others: top-dose activity change, positive = activation, actives largely listed as activators. 0.02% of 110,000 active. AID 1948
#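 Imprint erasure is scored as LacZ activity from the silenced maternal Peg3 allele in feeder-free female ES cells cultured 40 h with LIF. Luminescence is normalized to in-plate negative controls and fitted to the Hill equation.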
# CRE-bla Fsk: alters forskolin-stimulated CRE reporter signaling in CHO cells. CHO CRE-bla reporter (cAMP response element driving beta-lactamase), forskolin EC10, beta-lactamase ratio. Potency, µM (series often up to 38.2 µM), for inactives: at the highest dose activity change, negative = inhibition, usual class: activators. 2.5% of 71,000 active; active means well fitted activation curve with a large enough effect in the signal ratio, with a control signal flat, not every such curve was filed as active; inconclusive means small, poorly fitted or top-dose-only effect, or effect the other way, or a change in a side signal; the % refers to the signal ratio; further: % of control where 0% means no effect
#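 Modulation of forskolin-driven signalling is measured in CHO cells carrying a CRE-controlled beta-lactamase reporter. Cells are stimulated with EC10 NKH 477 in the presence of titrated compound for 3 h at 37 °C, then loaded with CCF4 for 2 h at room temperature.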
# IkB signaling: IkB pathway inhibition in ABC-DLBCL cells | ABC-DLBCL IkBa-CBG/CBR dual luciferase ratio, 4 h; response scale: scaled: untreated 0%, proteasome inhibitor 100% | Potency, µM (doses to about 57.1 µM), without a hit: at the highest dose IkBa stabilization activation | 0.04% of 110,000 active | AID 445; active means well fitted curve in the direction sought with a large enough effect in the signal ratio, not every such curve was filed as active; inconclusive means small, poorly fitted or top-dose-only effect, or a change in a side signal; the % refers to the signal ratio;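 further: the direction sought is a rising ratio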
#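 In this assay, an IκBα–CBG68 fusion accumulates when IKK-driven degradation is blocked; native CBR normalizes for cell number. OCI-Ly3 cells were treated 4 h with compound and doxycycline, then green and red light read after Chroma-Glo addition.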
# Numbers without * were called inactive; ? = inconclusive; nt = no result given; ! = not active in a repeat; [ ] = another dose, or the depositor's remark. This excerpt belongs to a sample that is enriched for hits. Unless noted, the call rests on the fitted dose curve; in most records, active means well fitted curve in the direction sought with a large enough effect; inconclusive means small, poorly fitted or top-dose-only effect, or another doubt; inactive means no such curve, though single readings can be large; an effect the other way counts as inactive or inconclusive. Potency means the concentration at half of the fitted maximal effect.
SMILES,ERK AVP block,Imprint erasure,CRE-bla Fsk,IkB signaling
C=CCSc1nc2c(c(=O)[nH]c(=O)n2C)n1C/C=C(/C)Cl,?,21%,?,0%
COc1ccc(CNc2oc(-c3ccccc3)nc2C#N)cc1,32µM*,-7%,?,?
CCCc1cc(-c2ccc(O)c(OCC)c2)c(C#N)c(N)n1,6%,nt,2µM*,3%
COc1cccc(-c2nc(NC3CC3)c3ccccc3n2)c1,13µM*,-10%,-2%,-1%[11.4 µM]
c1ccc2c(c1)CCC[C@H]2C1=NCCN1,6%,nt,-1%,-1%
COCCn1c(=O)c(-c2ccc(Cl)cc2)nc2cnc(N3CCOCC3)nc21,12%,6%,1µM*,-2%[11.4 µM]
Cc1ccc2oc(-c3ccc(Cl)cc3)c(O)c(=O)c2c1,nt,-12%[10.9 µM],nt,5µM*
c1csc(CSc2nc3ccccc3s2)c1,1%,-26%,-4%,-1%
Cc1cc2c(c(=O)n1C)C(Cc1ccccc1)C(C#N)=C(N)O2 (stereo not drawn),-18%,-17%,13µM*,5%
C/C=C/CSc1nc2c(c(=O)[nH]c(=O)n2C)n1Cc1ccc(C)cc1,nt,2%,7.9µM*,-1%
Cc1cccc2sc(NC(=O)Cn3cccc3)nc12,25µM*,-8%,2%,3%
COc1ccc2c(c1OC)C(=O)OC2[C@H]1c2c(cc3c(c2OC)OCO3)CCN1C (stereo partly drawn),13%[25.7 µM],4%[16.8 µM],32µM*!,-1%[11.4 µM]
COc1cccc(-c2cc3nc(-c4ccccc4)cc(N4CCC5(CC4)OCCO5)n3n2)c1,-7%,-12%,3.2µM*,2%
O=[N+]([O-])c1ccc(NCCO)c(OCCO)c1,-3%,-8%,1%,0%
CN(Cc1ccccc1)c1nc2c(c(=O)[nH]c(=O)n2C)n1Cc1ccccc1Cl,16µM*,-8%,?,2%
COC(=O)[C@@]1(Cc2ccc(OC)cc2)[C@H]2c3cc(C(=O)N(C)C)n(CCO)c3C[C@H]2CN1C(=O)c1ccccc1,-18%,-10%,-8%,nt
c1cncc(-c2nc(-n3ccnc3)c3ccccc3n2)c1,-13%,5%,?,-1%[11.4 µM]
Cc1cc(N2CCCC2)n2nc(C)nc2n1,-13%,-10%,13µM*,-4%
CC(=O)OC[C@@H]1O[C@H](C/C=N\O[C@@H](C)c2cn([C@H]3COC[C@H]3O)nn2)C=C[C@@H]1OC(C)=O,-4%[11.5 µM],nt,nt,nt
COCOc1ccc(Br)cc1C(=O)[C@H]1O[C@H]1c1cccc(OC)c1,9%[11.5 µM],nt,nt,nt
COc1cc(-c2ccc(N=C=O)c(OC)c2)ccc1N=C=O,-8%,-4%,-1%,-2%
COc1cc(C2NC(=O)NC(c3ccccc3)=C2C(C)=O)ccc1OCC(=O)O (stereo not drawn),-4%,-26%,13µM*,?
COCCn1c(=O)c(-c2ccc(F)cc2)nc2cnc(N(C)C)nc21,22%,?,1.6µM*,0%[11.4 µM]
CC12C=C(/C=C/c3ccc(F)cc3)C(C)(C1)C(c1ccc(F)cc1)CC2=O (stereo not drawn),23%[11.5 µM],nt,nt,nt
Cc1cc(=O)n(Cc2ccccc2)c2c1c(C)nn2-c1ccccc1,nt,-6%[10.9 µM],nt,0%
SMILES,ERK AVP block,Imprint erasure,CRE-bla Fsk,IkB signaling
CCc1ccccc1N1CC(C(=O)O)CC1=O (stereo not drawn),1%,-1%,2µM*,2%
C[C@@H]1O[C@@H](O)[C@@H](O)[C@H](O)[C@H]1O,9%[11.5 µM],-6%[10.9 µM],18%[7.6 µM],0%[11.4 µM]
CCOC(=O)C1CCN(c2nc(C)nc3c2oc2ccccc23)CC1,12%,-1%,5%,1%
COc1ccccc1OCc1ccc(C(=O)Nc2ccncc2)o1,16µM*,17%,11%,?
CCOc1ccccc1C(=O)Nc1cc2c(cc1N1CCCCC1)n(C)c(=O)n2C,nt,-4%[10.9 µM],nt,?
COc1ccc(CCN2CC(C#N)=C3c4cc(OC)c(OC)cc4CCN3C2)cc1OC,nt,-14%,?,?
CCOc1cc(N2CCOCC2)c(OCC)cc1NC(=O)Cn1[nH]c(=O)c2ccccc2c1=O,1%,-3%,0.1µM*,1%
Cc1c(O)ccc2c3c(c(=O)oc12)CCCC3,16µM*,-19%,?,-1%
Clc1cccc(Cl)c1Cn1cnc2c(N3CCCCCC3)ncnc21,-1%,-14%,2µM*,0%
COc1cc(-c2nnc3sc(Cc4ccc(Cl)cc4)nn23)cc(OC)c1OC,-27%,3%,2.5µM*,-1%
COc1ccccc1N1CCN(C(=O)c2ccc3nc(-c4ccco4)c(-c4ccco4)nc3c2)CC1,16µM*,-14%,?,?
CCCC[S@@](=N)(=O)CC[C@@H](N)C(=O)O,14%,nt,4%,-3%
COc1ccc(OC)c([C@H]2Nc3ccccc3NC3=C2C(=O)CC(C)(C)C3)c1Br,nt,nt,12%,0%[11.4 µM]
N#Cc1cccc(-c2cc(NCc3cccs3)ncn2)c1,13µM*,19%,?,-3%[11.4 µM]
CCc1nc(SCC(=O)Nc2nccs2)c2oc3ccccc3c2n1,-19%,-14%,1.3µM*,-1%
CC(C)CNc1cc(=O)n(C)c(=O)n1C,-5%,4%,?,-1%
COc1ccc(CCCc2nnc(SCC(=O)Nc3ncc(C)s3)o2)cc1,27%,-22%,10µM*,-3%
C[C@@H]1CC[C@H]2[C@H](C)C3[C@H](C[C@H]4[C@@H]5CC=C6C[C@@H](O)CC[C@@]6(C)[C@@H]5C[C@@H](O)[C@]34C)N2C1 (stereo partly drawn),nt,-14%[10.9 µM],nt,nt
CC1CCCCN1C(=O)CSc1nc2ccsc2c(=O)n1Cc1ccccn1 (stereo not drawn),25µM*,-73%,?,-1%
Brc1cc2c(cc1Cn1c(-c3cncs3)nc3ccccc31)OCO2,5%,-8%,2µM*,0%
CCc1ccccc1NC(=O)CSc1nc2c(oc3ccccc32)c(=O)n1C,nt,-11%[10.9 µM],nt,-2%
O=c1c(-c2cccs2)nc2cnc(N3CCOCC3)nc2n1Cc1cccs1,8%,?,?,1%[11.4 µM]
COc1ccc(S(=O)(=O)Nc2cc(Cl)ccc2OC)cc1,-1%,-18%,?,8%
COC(=O)c1ccccc1NC(=O)c1ccc(F)cc1,12%,-13%,?,?
CC1=C(CC[C@H](C)CO)O[C@@H]2C[C@@H]3[C@H]4CC[C@H]5C[C@@H](O)CC[C@]5(C)[C@@H]4CC(=O)[C@@]3(C)[C@@H]12,0%[11.5 µM],2%[10.9 µM],16%[7.6 µM],5%[11.4 µM]
Cc1nnc(NC(=O)C2(c3ccccc3)CCOCC2)s1,11%,-24%,10µM*,3%
O=C(Nc1ccc2nn(-c3ccccc3)nc2c1)c1ccc2c(c1)OCCO2,16µM*,-20%,?,?
Cc1ccccc1C1CC(=O)Oc2cc(C)c(Cl)c(C)c21 (stereo not drawn),nt,11%,nt,nt
CCc1nc(N2CCCC(C)C2)c2oc3ccccc3c2n1 (stereo not drawn),9%,-11%,10µM*,2%
O=C(Nc1ccc2nn(-c3ccccc3)nc2c1)c1ccc(Br)o1,15%,-29%,1%,-1%
